In the supplement of paper PMC8728848:
The entries come from a sample that favours the strongest signals as a whole.

Assays:
Test in all cases: glycan array binding signal (z-score within array); higher = stronger binding
Settings in all cases: glycan notation: IUPAC condensed, linker removed
[1] = biological target: Fuc(a1-2)Gal(b1-3)GalNAc(a1-3)[Fuc(a1-2)]Gal(b1-4)GlcNAc
How it was run: (§1)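 Negative Z-scores can be read as non-binding. The Z-score is calculated within each array and then averaged across arrays of one protein sequence at different concentrations or buffers and across linkers. Arrays, 3228 in all, were curated from the Consortium for Functional Glycomics database and kept only where the protein sequence was available.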

[2] = biological target: Fuc(a1-2)Gal(b1-3)GlcNAc(b1-2)Man(a1-3)[Fuc(a1-2)Gal(b1-3)GlcNAc(b1-2)Man(a1-6)]Man(b1-4)GlcNAc(b1-4)[Fuc(a1-6)]GlcNAc
How it was run: as §1

[3] = biological target: Fuc(a1-2)Gal(b1-3)GlcNAc(b1-3)Gal(b1-4)Glc
How it was run: as §1

[4] = biological target: Fuc(a1-2)Gal(b1-4)Glc
How it was run: as §1

[5] = biological target: Fuc(a1-2)Gal3S(b1-4)GlcNAc
How it was run: as §1

[6] = biological target: Fuc(a1-2)Gal6S(b1-4)Glc6S
How it was run: as §1

[7] = biological target: Fuc(a1-2)[GalNAc(a1-4)]Gal(b1-4)GlcNAc
How it was run: as §1

[8] = biological target: Fuc(a1-3)[Gal(b1-4)]GlcNAc
How it was run: as §1

[9] = biological target: Gal(a1-3)Gal(b1-3)GlcNAc
How it was run: as §1

[10] = biological target: Gal(a1-3)Gal(b1-3)[Fuc(a1-4)]GlcNAc(b1-2)Man(a1-3)[Gal(a1-3)Gal(b1-3)[Fuc(a1-4)]GlcNAc(b1-2)Man(a1-6)]Man(b1-4)GlcNAc(b1-4)GlcNAc
How it was run: as §1

[11] = biological target: Gal(a1-4)Gal(b1-4)Glc
How it was run: as §1

[12] = biological target: Gal(b1-3)GlcNAc(b1-2)[Gal(b1-3)GlcNAc(b1-6)]Man(a1-6)[Gal(b1-3)GlcNAc(b1-2)Man(a1-3)]Man(b1-4)GlcNAc(b1-4)GlcNAc
How it was run: as §1

[13] = biological target: Gal(b1-3)GlcNAc(b1-3)Gal(b1-3)GlcNAc
How it was run: as §1

[14] = biological target: Gal(b1-3)GlcNAc(b1-3)Gal(b1-4)GlcNAc(b1-3)Gal(b1-4)GlcNAc(b1-2)[Gal(b1-3)GlcNAc(b1-3)Gal(b1-4)GlcNAc(b1-3)Gal(b1-4)GlcNAc(b1-6)]Man(a1-6)[Gal(b1-3)GlcNAc(b1-3)Gal(b1-4)GlcNAc(b1-3)Gal(b1-4)GlcNAc(b1-2)Man(a1-3)]Man(b1-4)GlcNAc(b1-4)[Fuc(a1-6)]GlcNAc
How it was run: as §1

[15] = biological target: Gal(b1-3)[Fuc(a1-4)]GlcNAc(b1-3)Gal(b1-4)GlcNAc
How it was run: as §1

[16] = biological target: Gal(b1-3)[Neu5Ac(a2-6)]GlcNAc(b1-4)Gal(b1-4)Glc
How it was run: as §1

[17] = biological target: Gal(b1-3)[Neu5Ac(b2-6)]GalNAc
How it was run: as §1

[18] = biological target: Gal(b1-4)GalNAc(b1-3)[Fuc(a1-2)]Gal(b1-4)GlcNAc
How it was run: as §1

[19] = biological target: Gal(b1-4)GlcNAc(a1-6)Gal(b1-4)GlcNAc
How it was run: as §1

[20] = biological target: Gal(b1-4)GlcNAc(b1-2)Man
How it was run: as §1

[21] = biological target: Gal(b1-4)GlcNAc(b1-2)[Gal(b1-4)GlcNAc(b1-4)]Man(a1-3)[Gal(b1-4)GlcNAc(b1-2)Man(a1-6)]Man(b1-4)GlcNAc(b1-4)GlcNAc
How it was run: as §1

[22] = biological target: Gal(b1-4)GlcNAc(b1-2)[Gal(b1-4)GlcNAc(b1-4)]Man(a1-3)[GlcNAc(b1-4)][Gal(b1-4)GlcNAc(b1-2)[Gal(b1-4)GlcNAc(b1-6)]Man(a1-6)]Man(b1-4)GlcNAc(b1-4)GlcNAc
How it was run: as §1

[23] = biological target: Gal(b1-4)GlcNAc(b1-2)[Gal(b1-4)GlcNAc(b1-6)]Man(a1-6)[Gal(b1-4)GlcNAc(b1-2)Man(a1-3)]Man(b1-4)GlcNAc(b1-4)GlcNAc
How it was run: as §1

[24] = biological target: Gal(b1-4)GlcNAc(b1-2)[Gal(b1-4)GlcNAc(b1-6)]Man(a1-6)[Gal(b1-4)GlcNAc(b1-2)Man(a1-3)]Man(b1-4)GlcNAc(b1-4)[Fuc(a1-6)]GlcNAc
How it was run: as §1

[25] = biological target: Gal(b1-4)GlcNAc(b1-2)[Gal(b1-4)GlcNAc(b1-6)]Man(a1-6)[GlcNAc(b1-4)][Gal(b1-4)GlcNAc(b1-2)[Gal(b1-4)GlcNAc(b1-4)]Man(a1-3)]Man(b1-4)GlcNAc(b1-4)[Fuc(a1-6)]GlcNAc
How it was run: as §1

[26] = biological target: Gal(b1-4)GlcNAc(b1-3)Gal(b1-4)GlcNAc(b1-2)[Gal(b1-4)GlcNAc(b1-3)Gal(b1-4)GlcNAc(b1-6)]Man(a1-6)[Gal(b1-4)GlcNAc(b1-3)Gal(b1-4)GlcNAc(b1-2)Man(a1-3)]Man(b1-4)GlcNAc(b1-4)[Fuc(a1-6)]GlcNAc
How it was run: as §1

[27] = biological target: Gal(b1-4)GlcNAc(b1-3)Gal(b1-4)GlcNAc(b1-3)Gal(b1-4)GlcNAc(b1-2)Man(a1-3)[Gal(b1-4)GlcNAc(b1-3)Gal(b1-4)GlcNAc(b1-3)Gal(b1-4)GlcNAc(b1-2)Man(a1-6)]Man(b1-4)GlcNAc(b1-4)[Fuc(a1-6)]GlcNAc
How it was run: as §1

[28] = biological target: Gal(b1-4)GlcNAc(b1-3)Gal(b1-4)GlcNAc(b1-3)Gal(b1-4)GlcNAc(b1-2)[Gal(b1-4)GlcNAc(b1-3)Gal(b1-4)GlcNAc(b1-3)Gal(b1-4)GlcNAc(b1-6)]Man(a1-6)[Gal(b1-4)GlcNAc(b1-3)Gal(b1-4)GlcNAc(b1-3)Gal(b1-4)GlcNAc(b1-2)Man(a1-3)]Man(b1-4)GlcNAc(b1-4)[Fuc(a1-6)]GlcNAc
How it was run: as §1

[29] = biological target: Gal(b1-4)GlcNAc(b1-3)Gal(b1-4)GlcNAc(b1-3)Gal(b1-4)GlcNAc(b1-3)Gal(b1-4)GlcNAc(b1-2)Man(a1-3)[Gal(b1-4)GlcNAc(b1-3)Gal(b1-4)GlcNAc(b1-3)Gal(b1-4)GlcNAc(b1-3)Gal(b1-4)GlcNAc(b1-2)Man(a1-6)]Man(b1-4)GlcNAc(b1-4)[Fuc(a1-6)]GlcNAc
How it was run: as §1

[30] = biological target: Gal(b1-4)GlcNAc(b1-3)Gal(b1-4)GlcNAc(b1-3)Gal(b1-4)GlcNAc(b1-3)Gal(b1-4)GlcNAc(b1-2)[Gal(b1-4)GlcNAc(b1-3)Gal(b1-4)GlcNAc(b1-3)Gal(b1-4)GlcNAc(b1-3)Gal(b1-4)GlcNAc(b1-6)]Man(a1-6)[Gal(b1-4)GlcNAc(b1-3)Gal(b1-4)GlcNAc(b1-3)Gal(b1-4)GlcNAc(b1-3)Gal(b1-4)GlcNAc(b1-2)Man(a1-3)]Man(b1-4)GlcNAc(b1-4)[Fuc(a1-6)]GlcNAc
How it was run: as §1

B1: Threefoil (Haloarcula marismortui) (protein)
chain: GSSHHHHHHHHHHSSGLVPRGSHMGDGYYKLVARHSGKALDVENASTSDGANVIQYSYSGGDNQQWRLVDLGDGYYKLVARHSGKALDVENASTSDGANVIQYSYSGGDNQQWRLVDLGDGYYKLVARHSGKALDVENASTSDGANVIQYSYSGGDNQQWRLVDL
glycan array binding signal (z-score) [1]: -0.165
glycan array binding signal (z-score) [2]: 0.056
glycan array binding signal (z-score) [3]: -0.192
glycan array binding signal (z-score) [4]: -0.107
glycan array binding signal (z-score) [5]: -0.199
glycan array binding signal (z-score) [6]: -0.153
glycan array binding signal (z-score) [7]: -0.341
glycan array binding signal (z-score) [8]: -0.151
glycan array binding signal (z-score) [9]: -0.298
glycan array binding signal (z-score) [10]: -0.217
glycan array binding signal (z-score) [11]: 0.139
glycan array binding signal (z-score) [12]: 0.155
glycan array binding signal (z-score) [13]: -0.266
glycan array binding signal (z-score) [14]: 0.426
glycan array binding signal (z-score) [15]: 0.307
glycan array binding signal (z-score) [16]: -0.13
glycan array binding signal (z-score) [17]: -0.229
glycan array binding signal (z-score) [18]: -0.231
glycan array binding signal (z-score) [19]: 0.067
glycan array binding signal (z-score) [20]: -0.105
glycan array binding signal (z-score) [21]: 3.48
glycan array binding signal (z-score) [22]: 8.13
glycan array binding signal (z-score) [23]: 0.527
glycan array binding signal (z-score) [24]: 3.39
glycan array binding signal (z-score) [25]: 6.8
glycan array binding signal (z-score) [26]: 6.34
glycan array binding signal (z-score) [27]: 6.67
glycan array binding signal (z-score) [28]: 9.87
glycan array binding signal (z-score) [29]: 3.74
glycan array binding signal (z-score) [30]: 7.31
